For assay [1], the system named is PRMT1 (protein arginine N-methyltransferase 1). In words: PRMT1 binders on small-molecule microarrays, primary screen, biochemical, small-molecule microarray, 635 nm fluorescence (AID 1088).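 Also: binding of Prmt1 protein to compounds spotted on small-molecule microarray slides.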 To be noted: small-molecule microarray binding, higher = more signal.
Assay [2] is described as follows: yeast growth modulation, basal conditions, primary screen, YJM789 clinical isolate, OD600, 24 h (AID 1089).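 Also: growth of clinical yeast isolate S. cerevisiae YJM 789 seeded 1000 cells per well; test concentration not given here.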 The settings on record: S. cerevisiae YJM789 growth, higher = more signal, called active from +8 up or from −8 down.
Assay [3] in a line: fission yeast growth modulation, primary screen, strain 972, OD600, 24 h, no modulator (AID 1090).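 Also: basal condition with compound alone and no growth modifier present; test concentration not given here.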 The settings on record: S. pombe 972 growth, higher = more signal, called active from +8 up or from −8 down.
Assay [4] is described as follows: S. cerevisiae growth modulation with rapamycin, primary screen, strain BY4716, OD600, 96 h (AID 1091). Also: test concentration not given here. To be noted: higher = more signal, called active from +8 up or from −8 down.
Assay [5] addresses Torsin-1A-interacting protein 2 (Homo sapiens) (UniProt Q8NFQ8). Nature of the assay: LULL1 binders on small-molecule microarray, primary screen, cell lysate, human LULL1 lysate, 635/667 nm fluorescence (AID 1092).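 Also: probe is lysate of COS7 cells overexpressing human LULL1; score merges per-feature 667 nm fluorescence with signal-to-noise.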 To be noted: hLULL1 lysate binding, 635 nm fluorescence, higher = more signal.
The nature of assay [6]: E. coli growth modulation, two-sided OD650, primary screen, E. coli filamentation project, strain DRC41, 24 h (AID 1093).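 Also: MC1000 strain lacking acrAB efflux and sulA so SOS filamentation is blocked; test concentration not given here.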 The settings on record: OD650, 24 h, higher = more signal, called active from +8 up or from −8 down.
Assay [7] is described as follows: small-molecule microarray binders of probe aLefty2, primary screen, biochemical, biotinylated probe, 635/667 nm fluorescence (AID 1094).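 Also: score merges spot fluorescence near 667 nm with spot signal-to-noise ratio.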 To be noted: higher = more signal.
Assay [8] relates to Noggin (protein binding on small-molecule microarray). In words: Noggin binders on small-molecule microarray, primary screen, biochemical, 635/667 nm fluorescence (AID 1095).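 Also: score merges 667 nm feature fluorescence with signal to noise over triplicate slides.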 The settings on record: 635 nm fluorescence, higher = more signal.
The target of assay [9] is Neurogenic locus notch homolog protein 3 (Homo sapiens) (UniProt Q9UM47). Nature of the assay: NOTCH3 binders on small-molecule microarray, primary screen, biochemical, 635/667 nm fluorescence (AID 1096). To be noted: NOTCH3 binding, 635 nm fluorescence, higher = more signal.
Chain of Neurogenic locus notch homolog protein 3 (Homo sapiens) (Q9UM47 whole entry, looked up): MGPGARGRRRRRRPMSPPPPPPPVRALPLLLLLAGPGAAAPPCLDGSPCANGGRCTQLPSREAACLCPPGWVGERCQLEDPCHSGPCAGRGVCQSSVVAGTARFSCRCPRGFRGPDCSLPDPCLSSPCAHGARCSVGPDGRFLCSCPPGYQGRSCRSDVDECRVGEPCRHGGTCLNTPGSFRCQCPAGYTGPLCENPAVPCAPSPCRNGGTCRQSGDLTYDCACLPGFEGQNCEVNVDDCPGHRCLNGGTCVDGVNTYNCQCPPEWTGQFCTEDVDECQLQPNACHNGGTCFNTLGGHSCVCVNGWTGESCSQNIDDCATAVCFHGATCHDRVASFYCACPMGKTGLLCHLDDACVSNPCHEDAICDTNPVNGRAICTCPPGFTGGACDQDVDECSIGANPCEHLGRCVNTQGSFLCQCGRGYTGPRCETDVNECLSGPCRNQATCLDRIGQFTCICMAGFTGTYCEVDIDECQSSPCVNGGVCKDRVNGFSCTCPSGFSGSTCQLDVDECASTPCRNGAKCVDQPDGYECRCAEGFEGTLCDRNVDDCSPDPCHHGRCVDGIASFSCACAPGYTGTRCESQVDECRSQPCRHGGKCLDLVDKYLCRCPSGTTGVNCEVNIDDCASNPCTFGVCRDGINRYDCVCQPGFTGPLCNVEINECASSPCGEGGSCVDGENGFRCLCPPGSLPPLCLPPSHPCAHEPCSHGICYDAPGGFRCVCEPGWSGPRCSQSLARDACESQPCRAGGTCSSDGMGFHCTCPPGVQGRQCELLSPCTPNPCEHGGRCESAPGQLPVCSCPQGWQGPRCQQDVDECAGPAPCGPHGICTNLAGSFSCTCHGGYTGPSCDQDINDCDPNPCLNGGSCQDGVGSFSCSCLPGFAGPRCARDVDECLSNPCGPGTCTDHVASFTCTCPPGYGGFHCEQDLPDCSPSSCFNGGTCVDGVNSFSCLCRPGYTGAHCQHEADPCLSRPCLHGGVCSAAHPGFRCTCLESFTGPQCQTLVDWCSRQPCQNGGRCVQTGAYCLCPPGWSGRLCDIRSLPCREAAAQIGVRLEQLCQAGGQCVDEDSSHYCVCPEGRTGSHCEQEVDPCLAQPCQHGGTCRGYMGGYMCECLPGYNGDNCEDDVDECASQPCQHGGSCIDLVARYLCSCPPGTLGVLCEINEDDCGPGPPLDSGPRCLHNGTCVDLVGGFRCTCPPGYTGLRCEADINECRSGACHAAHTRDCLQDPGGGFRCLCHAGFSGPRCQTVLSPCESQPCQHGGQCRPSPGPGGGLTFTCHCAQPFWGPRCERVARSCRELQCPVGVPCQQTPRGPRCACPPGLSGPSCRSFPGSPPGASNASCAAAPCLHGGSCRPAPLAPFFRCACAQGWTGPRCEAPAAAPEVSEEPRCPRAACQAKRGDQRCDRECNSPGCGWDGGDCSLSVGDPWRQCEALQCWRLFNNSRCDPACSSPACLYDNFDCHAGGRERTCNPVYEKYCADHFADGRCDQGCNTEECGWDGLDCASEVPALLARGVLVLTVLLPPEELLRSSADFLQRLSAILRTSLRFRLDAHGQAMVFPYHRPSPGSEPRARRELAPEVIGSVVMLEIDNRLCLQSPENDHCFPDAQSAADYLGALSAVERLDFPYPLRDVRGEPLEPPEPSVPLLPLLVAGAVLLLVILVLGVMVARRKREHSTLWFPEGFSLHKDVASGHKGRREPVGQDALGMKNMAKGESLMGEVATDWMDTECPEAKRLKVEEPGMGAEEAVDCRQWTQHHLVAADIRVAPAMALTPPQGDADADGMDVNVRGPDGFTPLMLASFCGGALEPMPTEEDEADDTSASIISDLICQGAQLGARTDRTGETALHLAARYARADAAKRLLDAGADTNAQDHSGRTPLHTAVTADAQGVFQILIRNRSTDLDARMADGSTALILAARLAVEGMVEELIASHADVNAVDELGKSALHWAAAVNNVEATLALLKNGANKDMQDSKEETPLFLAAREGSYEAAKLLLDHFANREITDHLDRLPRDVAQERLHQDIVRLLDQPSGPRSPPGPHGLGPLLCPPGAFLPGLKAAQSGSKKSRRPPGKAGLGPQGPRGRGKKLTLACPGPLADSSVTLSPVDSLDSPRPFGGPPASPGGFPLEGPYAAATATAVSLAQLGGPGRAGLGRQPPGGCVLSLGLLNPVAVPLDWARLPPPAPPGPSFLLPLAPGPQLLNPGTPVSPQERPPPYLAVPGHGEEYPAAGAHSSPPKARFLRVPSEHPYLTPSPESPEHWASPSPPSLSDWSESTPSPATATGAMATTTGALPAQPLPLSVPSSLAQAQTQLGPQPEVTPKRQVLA
A short description of assay [10]: small-molecule microarray binders of probe aEGFR, primary screen, biochemical, biotinylated probe, 635/667 nm fluorescence (AID 1097).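 Also: probe is a biotinylated anti-EGFR antibody binding compounds printed on slides; score combines fluorescence near 667 nm and signal to noise of each spot.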 The settings on record: higher = more signal.

Results on 15 molecules are retold here after PubChem BioAssay.

Activity calls are given as the source filed them.

Chain of Torsin-1A-interacting protein 2 (Homo sapiens) (Q8NFQ8 whole entry, looked up): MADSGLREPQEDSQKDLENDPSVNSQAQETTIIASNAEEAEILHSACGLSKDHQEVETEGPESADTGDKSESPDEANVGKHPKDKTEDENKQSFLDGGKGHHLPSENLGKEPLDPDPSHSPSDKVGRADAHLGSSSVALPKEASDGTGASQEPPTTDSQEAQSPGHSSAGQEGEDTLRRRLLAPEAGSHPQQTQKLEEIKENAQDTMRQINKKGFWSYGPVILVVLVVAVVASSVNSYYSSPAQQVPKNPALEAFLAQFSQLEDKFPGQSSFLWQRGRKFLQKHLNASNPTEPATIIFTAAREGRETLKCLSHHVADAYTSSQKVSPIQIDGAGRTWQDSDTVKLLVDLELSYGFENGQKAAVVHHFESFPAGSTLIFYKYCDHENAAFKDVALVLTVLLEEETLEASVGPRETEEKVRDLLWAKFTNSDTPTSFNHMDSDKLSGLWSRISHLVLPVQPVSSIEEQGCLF

In the case of `COC(=O)[C@@]1(Cc2ccc(F)cc2)[C@H]2c3cc(C(=O)N(C)C)n(Cc4ccc(C)o4)c3C[C@H]2CN1C(=O)c1ccccc1`, the composite z-score is 0.323 in assay [1]; 3.05 in assay [5]; 1.26 in [7]; -0.386 in assay [8]; -0.124 in assay [9]; 0.763 in assay [10]. The z-score in assay [2] was -0.319 (inactive); in assay [3], -7.9 (inactive); in assay [4], 0.792 (inactive); in assay [6], -0.386 (inactive).
With `CCCCCCc1nc(-c2ccc(-c3ccc(Cl)c(Cl)c3)o2)c(C)c2c1[Si](C(C)C)(C(C)C)OC2`, the composite z-score in assay [1] was 0.337; in assay [5] it was 0.703; in assay [7] it was -0.259; in [8], -0.123; in assay [9] it was -0.243; in assay [10] it was -0.233. In addition, the z-score was -0.972 (inactive) in [2], -3.62 (inactive) in assay [3], 0.0962 (inactive) in [4] and -0.0336 (inactive) in [6].
Turning to `O=C1C2C=CC(C(O)c3ccc(F)cc3)N(Nc3ccc([N+](=O)[O-])cc3)C2C(=O)N1c1ccccc1` (stereo not given), the composite z-score in assay [1] was 1.35; in [5], 3.27; in [7] it was 0.187; in assay [8] it was 0.257; in assay [9], 1.1; in assay [10], -0.0435. The z-score in [2] is 0.099 (inactive); in assay [3], 1.75 (inactive); in [4], 1.96 (inactive); in assay [6], -0.848 (inactive).
Take `CN(C)C(=O)[C@]1(Cc2ccccc2)N=C(c2ccc(OCCCO)cc2)O[C@@H]1c1ccccc1N=[N+]=[N-]`: the composite z-score in assay [1] came to 1.56; in assay [5], 2.84; in assay [7] it was 0.141; in assay [8] it was 1.35; in [9] it was 1.12; in assay [10], 0.438. Besides, the z-score in assay [2] is -0.305 (inactive); in assay [3], -0.655 (inactive); in assay [4], 1.06 (inactive); in assay [6] it was 0.841 (inactive).
In the case of `O=C1[C@@]23C=C(Br)[C@H](C[C@@H]2COC3)[C@]12CO2`, the composite z-score is -1.63 in assay [1]; 0.246 in assay [5]; -0.14 in assay [7]; -1.31 in [8]; -1.5 in assay [9]; -0.272 in [10]. Also, the z-score was -0.241 (inactive) in assay [2], -9 (active) in [3], 0.403 (inactive) in assay [4] and -0.366 (inactive) in assay [6].
Regarding `CCOC(=O)[C@H]1C/C=C/C[C@H](C(=O)OCC)C(=O)O[C@H]2[C@@H](OC)O[C@H](CO)[C@@H](OC(=O)c3ccc(Br)cc3)[C@@H]2OC1=O`, the composite z-score was 0.419 in [1]; 0.796 in [5]; -0.0653 in [7]; 0.197 in assay [8]; 0.415 in assay [9]; -0.116 in assay [10]. Moreover, the z-score in [2] was -0.436 (inactive); in [3], -0.316 (inactive); in [4] it was 2.17 (inactive); in [6] it was -0.67 (inactive).
Consider `CC(C)NC(=O)[C@@]1(Cc2ccccc2I)c2ccccc2C(=O)N(Cc2ccccc2Cl)[C@H]1c1ccc(CO)cc1`, for which the composite z-score in assay [1] was 1.51; in assay [5], 2.59; in assay [7], -0.0441; in assay [8], 0.607; in assay [9] it was 1.08; in [10], -0.0181. Besides, the z-score in [2] is 1.14 (inactive); in assay [3] it was -0.199 (inactive); in [4] it was 1.39 (inactive); in [6], -0.406 (inactive).
Regarding `CC(C)=CCCC(C)=CC(O)C1C=CC2C(=O)N(c3ccccc3)C(=O)C2N1Nc1ccc(C(C)C)cc1` (stereo not given), the composite z-score in assay [1] is 0.629; in assay [5], 3; in [7], 0.0937; in assay [8], 0.0026; in assay [9] it was 1.05; in assay [10] it was -0.0234. Moreover, the z-score in assay [2] is 0.437 (inactive); in [3], 0.834 (inactive); in assay [4], 1.07 (inactive); in [6], -0.589 (inactive).
Regarding `COCCOC(=O)N1C(=O)[C@@]2(c3cc(C#Cc4ccc(OC)cc4)ccc31)[C@H](c1ccc(O)cc1)N1[C@H](c3ccccc3)[C@H](c3ccccc3)OC(=O)[C@H]1[C@@H]2C(=O)Nc1nc2ccccc2s1`, the composite z-score is 1.56 in assay [1]; 2.06 in [5]; -0.0376 in assay [7]; 1.09 in assay [8]; 1.08 in assay [9]; -0.0103 in [10]. For the same molecule, the z-score in assay [2] is 0.15 (inactive); in [3], 0.0615 (inactive); in assay [4], 0.684 (inactive); in [6], -0.944 (inactive).
With `O=C1C2C=CC(C(O)C=Cc3ccc([N+](=O)[O-])cc3)N(Nc3ccccc3F)C2C(=O)N1c1ccccc1` (stereo not given), the composite z-score in assay [1] worked out at 1.57; in [5], 3.1; in assay [7], 0.0511; in assay [8] it was 0.0689; in assay [9], 0.994; in assay [10], 0.293. Moreover, the z-score in [2] was 0.612 (inactive); in assay [3] it was 2.1 (inactive); in assay [4] it was 1.47 (inactive); in [6], -1.04 (inactive).
As to `COc1ccc(-c2cc3c(c(Cc4ccccc4)n2)[Si](C(C)C)(C(C)C)OC3)cn1`, the composite z-score in assay [1] is -0.738; in assay [5], -0.655; in assay [7], -0.115; in assay [8], -0.154; in assay [9], -0.459; in [10], -0.16. The z-score is 1.64 (inactive) in assay [2], -0.27 (inactive) in assay [3], 1.41 (inactive) in assay [4] and -1.41 (inactive) in assay [6].
With `COc1ccc(CCNC(=O)[C@@]2(C)c3ccccc3C(=O)N(c3ccc(C)cn3)[C@H]2c2ccc(CO)cc2)cc1`, the composite z-score in assay [1] was -0.0351; in assay [5], -0.04; in assay [7] it was 0.0851; in [8], -0.704; in assay [9] it was -0.736; in assay [10], -0.247. The z-score in assay [2] is -1.39 (inactive); in assay [3], -0.739 (inactive); in assay [4] it was -1.17 (inactive); in [6], -0.121 (inactive).
As to `O=C(NC1CC1)[C@@H]1c2ccccc2C(=O)N(Cc2cc(F)cc(C(F)(F)F)c2)[C@H]1c1ccc(CO)cc1`, the composite z-score in assay [1] is 1.35; in [5] it was 2.85; in assay [7], 0.0351; in assay [8] it was 0.235; in [9] it was -0.418; in assay [10], -0.177. For the same molecule, the z-score was -1.02 (inactive) in [2], -1.15 (inactive) in assay [3], -0.926 (inactive) in assay [4] and -0.213 (inactive) in assay [6].
Take `CC(C)CNC(=O)[C@@]1(Cc2ccccc2I)c2ccccc2C(=O)N(Cc2ccccc2C(F)(F)F)[C@H]1c1ccc(CO)cc1`: the composite z-score was 1.15 in [1]; 1.6 in assay [5]; -0.101 in assay [7]; -0.518 in assay [8]; -0.771 in [9]; -0.201 in assay [10]. The z-score in [2] is -0.618 (inactive); in assay [3] it was -0.0802 (inactive); in [4], -0.403 (inactive); in [6], 0.164 (inactive).
Consider `CC(=O)Nc1cc(Br)ccc1C(=O)NCc1ccccc1`, for which the composite z-score in [1] was 0.717; in [5], 2.06; in assay [7], -0.0778; in assay [8], -0.0557; in assay [9], 0.199; in assay [10], -0.111. Further, the z-score is -1.76 (inactive) in assay [2], -6.28 (inactive) in [3], -1.98 (inactive) in assay [4] and 0.0591 (inactive) in assay [6].
